This note sets out measurements from PubChem BioAssay.

Activity calls are given as the source filed them.

For test [1], the system named is PRMT1 (protein arginine N-methyltransferase 1). The test is described as follows: PRMT1 binders on small-molecule microarrays, primary screen, biochemical, small-molecule microarray, 635 nm fluorescence (AID 1088).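 Also: binding of Prmt1 protein to compounds spotted on small-molecule microarray slides.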 The note with it: small-molecule microarray binding, higher = more signal.
Test [2] in a line: yeast growth modulation, basal conditions, primary screen, YJM789 clinical isolate, OD600, 24 h (AID 1089).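 Also: growth of clinical yeast isolate S. cerevisiae YJM 789 seeded 1000 cells per well; test concentration not given here.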 The note with it: S. cerevisiae YJM789 growth, higher = more signal, called active from +8 up or from −8 down.
Test [3] in a line: fission yeast growth modulation, primary screen, strain 972, OD600, 24 h, no modulator (AID 1090).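 Also: basal condition with compound alone and no growth modifier present; test concentration not given here.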 To be noted: S. pombe 972 growth, higher = more signal, called active from +8 up or from −8 down.
Test [4] in a line: S. cerevisiae growth modulation with rapamycin, primary screen, strain BY4716, OD600, 96 h (AID 1091). Also: test concentration not given here. The note with it: higher = more signal, called active from +8 up or from −8 down.
For test [5], the target named is Torsin-1A-interacting protein 2 (Homo sapiens) (UniProt Q8NFQ8). The test is described as follows: LULL1 binders on small-molecule microarray, primary screen, cell lysate, human LULL1 lysate, 635/667 nm fluorescence (AID 1092).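 Also: probe is lysate of COS7 cells overexpressing human LULL1; score merges per-feature 667 nm fluorescence with signal-to-noise.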 The note with it: hLULL1 lysate binding, 635 nm fluorescence, higher = more signal.
Torsin-1A-interacting protein 2 (Homo sapiens), sequence (Q8NFQ8 whole entry, looked up): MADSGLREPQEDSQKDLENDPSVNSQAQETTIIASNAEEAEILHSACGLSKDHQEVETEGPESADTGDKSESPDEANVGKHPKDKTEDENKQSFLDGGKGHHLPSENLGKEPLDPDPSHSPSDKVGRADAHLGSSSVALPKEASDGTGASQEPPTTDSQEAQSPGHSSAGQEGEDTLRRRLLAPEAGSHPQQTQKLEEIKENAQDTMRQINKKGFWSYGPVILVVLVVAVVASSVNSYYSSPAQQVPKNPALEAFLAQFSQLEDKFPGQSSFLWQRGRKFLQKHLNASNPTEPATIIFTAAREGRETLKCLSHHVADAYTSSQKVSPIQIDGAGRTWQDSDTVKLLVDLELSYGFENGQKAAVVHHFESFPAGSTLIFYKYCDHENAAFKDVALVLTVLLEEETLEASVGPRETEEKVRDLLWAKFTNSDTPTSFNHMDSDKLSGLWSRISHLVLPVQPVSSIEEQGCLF
The nature of test [6]: E. coli growth modulation, two-sided OD650, primary screen, E. coli filamentation project, strain DRC41, 24 h (AID 1093).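 Also: MC1000 strain lacking acrAB efflux and sulA so SOS filamentation is blocked; test concentration not given here.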 The note with it: OD650, 24 h, higher = more signal, called active from +8 up or from −8 down.
Test [7] in a line: small-molecule microarray binders of probe aLefty2, primary screen, biochemical, biotinylated probe, 635/667 nm fluorescence (AID 1094).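 Also: score merges spot fluorescence near 667 nm with spot signal-to-noise ratio.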 To be noted: higher = more signal.
In test [8] the test system is Noggin (protein binding on small-molecule microarray). Nature of the test: Noggin binders on small-molecule microarray, primary screen, biochemical, 635/667 nm fluorescence (AID 1095).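 Also: score merges 667 nm feature fluorescence with signal to noise over triplicate slides.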 To be noted: 635 nm fluorescence, higher = more signal.
The target in test [9] is Neurogenic locus notch homolog protein 3 (Homo sapiens) (UniProt Q9UM47). The test is described as follows: NOTCH3 binders on small-molecule microarray, primary screen, biochemical, 635/667 nm fluorescence (AID 1096). The note with it: NOTCH3 binding, 635 nm fluorescence, higher = more signal.
Neurogenic locus notch homolog protein 3 (Homo sapiens), sequence (Q9UM47 whole entry, looked up): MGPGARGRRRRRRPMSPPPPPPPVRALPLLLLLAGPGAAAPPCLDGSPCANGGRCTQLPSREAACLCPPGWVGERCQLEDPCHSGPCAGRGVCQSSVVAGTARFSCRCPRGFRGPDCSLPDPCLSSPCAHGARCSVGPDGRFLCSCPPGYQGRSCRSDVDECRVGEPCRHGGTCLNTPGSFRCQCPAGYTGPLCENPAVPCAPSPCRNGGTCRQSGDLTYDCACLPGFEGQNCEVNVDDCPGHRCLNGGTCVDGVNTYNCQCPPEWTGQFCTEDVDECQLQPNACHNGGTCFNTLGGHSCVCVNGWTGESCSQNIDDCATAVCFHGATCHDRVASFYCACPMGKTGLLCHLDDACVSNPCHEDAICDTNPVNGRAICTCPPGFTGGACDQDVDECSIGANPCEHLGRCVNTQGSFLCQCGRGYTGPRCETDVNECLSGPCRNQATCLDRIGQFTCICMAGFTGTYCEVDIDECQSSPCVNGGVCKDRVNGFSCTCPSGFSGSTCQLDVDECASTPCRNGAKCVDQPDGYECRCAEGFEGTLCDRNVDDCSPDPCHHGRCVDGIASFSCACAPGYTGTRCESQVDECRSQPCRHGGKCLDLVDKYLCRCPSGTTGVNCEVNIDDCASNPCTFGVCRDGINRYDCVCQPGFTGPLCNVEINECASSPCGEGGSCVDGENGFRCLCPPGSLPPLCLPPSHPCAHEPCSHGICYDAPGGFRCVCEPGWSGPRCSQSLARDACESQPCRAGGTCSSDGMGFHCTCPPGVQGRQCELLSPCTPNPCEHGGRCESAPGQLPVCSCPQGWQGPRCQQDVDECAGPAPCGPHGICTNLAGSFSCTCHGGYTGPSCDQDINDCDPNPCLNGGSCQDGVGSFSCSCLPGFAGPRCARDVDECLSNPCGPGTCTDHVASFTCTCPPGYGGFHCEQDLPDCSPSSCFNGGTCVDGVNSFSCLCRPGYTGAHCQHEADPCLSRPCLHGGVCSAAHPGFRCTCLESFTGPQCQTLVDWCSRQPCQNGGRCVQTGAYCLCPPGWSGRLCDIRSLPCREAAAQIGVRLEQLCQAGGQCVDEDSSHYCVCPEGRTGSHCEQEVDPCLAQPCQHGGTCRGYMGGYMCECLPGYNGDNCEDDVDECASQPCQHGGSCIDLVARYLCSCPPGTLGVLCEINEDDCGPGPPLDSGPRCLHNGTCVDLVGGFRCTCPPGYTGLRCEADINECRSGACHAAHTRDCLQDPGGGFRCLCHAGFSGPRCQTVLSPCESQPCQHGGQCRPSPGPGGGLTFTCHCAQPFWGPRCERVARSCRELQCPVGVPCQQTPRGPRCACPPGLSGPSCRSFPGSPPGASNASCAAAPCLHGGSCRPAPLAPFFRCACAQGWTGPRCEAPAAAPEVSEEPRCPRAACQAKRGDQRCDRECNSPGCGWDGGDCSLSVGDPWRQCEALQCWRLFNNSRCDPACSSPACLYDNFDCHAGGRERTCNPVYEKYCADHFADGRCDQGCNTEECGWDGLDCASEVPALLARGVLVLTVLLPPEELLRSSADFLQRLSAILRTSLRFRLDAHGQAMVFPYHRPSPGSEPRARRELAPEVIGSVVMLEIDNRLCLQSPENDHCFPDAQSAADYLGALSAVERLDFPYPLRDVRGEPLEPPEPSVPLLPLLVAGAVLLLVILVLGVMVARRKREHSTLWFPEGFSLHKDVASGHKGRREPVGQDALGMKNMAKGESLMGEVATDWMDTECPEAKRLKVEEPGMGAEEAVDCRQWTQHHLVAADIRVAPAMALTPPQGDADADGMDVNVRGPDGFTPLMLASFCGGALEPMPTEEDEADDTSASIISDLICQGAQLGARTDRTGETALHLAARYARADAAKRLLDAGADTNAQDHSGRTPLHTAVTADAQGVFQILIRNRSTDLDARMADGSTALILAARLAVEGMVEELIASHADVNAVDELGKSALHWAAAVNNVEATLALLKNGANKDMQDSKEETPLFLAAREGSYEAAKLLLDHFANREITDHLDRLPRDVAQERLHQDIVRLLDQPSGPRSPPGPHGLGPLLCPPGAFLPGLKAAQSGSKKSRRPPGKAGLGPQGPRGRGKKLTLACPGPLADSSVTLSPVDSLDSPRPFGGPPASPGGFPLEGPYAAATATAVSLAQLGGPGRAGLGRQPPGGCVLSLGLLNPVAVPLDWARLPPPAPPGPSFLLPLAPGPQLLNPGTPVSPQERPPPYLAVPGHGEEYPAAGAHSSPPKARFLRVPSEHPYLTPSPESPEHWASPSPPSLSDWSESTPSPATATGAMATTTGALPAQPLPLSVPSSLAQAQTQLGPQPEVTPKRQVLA
The nature of test [10]: small-molecule microarray binders of probe aEGFR, primary screen, biochemical, biotinylated probe, 635/667 nm fluorescence (AID 1097).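 Also: probe is a biotinylated anti-EGFR antibody binding compounds printed on slides; score combines fluorescence near 667 nm and signal to noise of each spot.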 To be noted: higher = more signal.
Test [11] concerns Plasmodium falciparum Sir2 (PF13_0152, Sir2A). The test is described as follows: pfSir2 binders on small-molecule microarrays, primary screen, biochemical, small-molecule microarray, 635 nm fluorescence (AID 1098).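 Also: score merges spot fluorescence intensity with its signal-to-noise ratio.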 The note with it: small-molecule microarray binding, fluorescence 635 nm; higher = more signal.
The nature of test [12]: small-molecule microarray binders of probe aDKK1, primary screen, biochemical, biotinylated probe, 635/667 nm fluorescence (AID 1099).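 Also: score merges 667nm spot fluorescence with signal to noise across triplicate slides; reference of the scale not given here.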 To be noted: higher = more signal.
The nature of test [13]: small-molecule microarray binders of probe aCHRDL2, primary screen, biochemical, biotinylated probe, 635/667 nm fluorescence (AID 1100). The note with it: higher = more signal.
A short description of test [14]: splicing luciferase reporter signal modulators, primary screen, spliceosome inhibition project, cell-based, HEK293, splice +/- reporter (AID 1101).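 Also: HEK293 cells carrying a splicing-competent luciferase reporter gene; test concentration not given here.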 The note with it: luminescence, 24 h, higher = more signal, called active from +8 up or from −8 down.
For test [15], the target named is Fibroblast growth factor 10 (Homo sapiens) (UniProt O15520). Nature of the test: FGF10 binders on small-molecule microarrays, primary screen, biochemical, small-molecule microarray, 635 nm fluorescence (AID 1102). The note with it: FGF10 binding, fluorescence 635 nm, higher = more signal.
Fibroblast growth factor 10 (Homo sapiens), sequence (O15520 whole entry, looked up): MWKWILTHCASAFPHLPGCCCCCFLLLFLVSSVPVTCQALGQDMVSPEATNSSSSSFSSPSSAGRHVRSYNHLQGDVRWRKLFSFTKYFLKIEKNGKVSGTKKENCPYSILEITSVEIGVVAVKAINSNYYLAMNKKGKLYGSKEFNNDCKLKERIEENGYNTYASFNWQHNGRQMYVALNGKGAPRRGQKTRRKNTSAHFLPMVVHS
Test [16] relates to glycogen synthase kinase-3 (GSK3A per assay name; protocol says GSK3B). Nature of the test: GSK3 binders on small-molecule microarrays, primary screen, biochemical, small-molecule microarray, 635 nm fluorescence, GSK3A (AID 1103). Also: the record names both GSK3A and GSK3B. The note with it: small-molecule microarray binding, fluorescence 635 nm; higher = more signal.
Test [17] deals with Epidermal growth factor receptor (Homo sapiens) (UniProt P00533). Nature of the test: EGFR binders on small-molecule microarrays, primary screen, biochemical, small-molecule microarray, 635 nm fluorescence (AID 1104).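 Also: score merges 667 nm emission intensity with spot signal to noise over triplicate slides.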 The note with it: EGFR binding, higher = more signal.
Epidermal growth factor receptor (Homo sapiens), sequence (P00533 whole entry, looked up): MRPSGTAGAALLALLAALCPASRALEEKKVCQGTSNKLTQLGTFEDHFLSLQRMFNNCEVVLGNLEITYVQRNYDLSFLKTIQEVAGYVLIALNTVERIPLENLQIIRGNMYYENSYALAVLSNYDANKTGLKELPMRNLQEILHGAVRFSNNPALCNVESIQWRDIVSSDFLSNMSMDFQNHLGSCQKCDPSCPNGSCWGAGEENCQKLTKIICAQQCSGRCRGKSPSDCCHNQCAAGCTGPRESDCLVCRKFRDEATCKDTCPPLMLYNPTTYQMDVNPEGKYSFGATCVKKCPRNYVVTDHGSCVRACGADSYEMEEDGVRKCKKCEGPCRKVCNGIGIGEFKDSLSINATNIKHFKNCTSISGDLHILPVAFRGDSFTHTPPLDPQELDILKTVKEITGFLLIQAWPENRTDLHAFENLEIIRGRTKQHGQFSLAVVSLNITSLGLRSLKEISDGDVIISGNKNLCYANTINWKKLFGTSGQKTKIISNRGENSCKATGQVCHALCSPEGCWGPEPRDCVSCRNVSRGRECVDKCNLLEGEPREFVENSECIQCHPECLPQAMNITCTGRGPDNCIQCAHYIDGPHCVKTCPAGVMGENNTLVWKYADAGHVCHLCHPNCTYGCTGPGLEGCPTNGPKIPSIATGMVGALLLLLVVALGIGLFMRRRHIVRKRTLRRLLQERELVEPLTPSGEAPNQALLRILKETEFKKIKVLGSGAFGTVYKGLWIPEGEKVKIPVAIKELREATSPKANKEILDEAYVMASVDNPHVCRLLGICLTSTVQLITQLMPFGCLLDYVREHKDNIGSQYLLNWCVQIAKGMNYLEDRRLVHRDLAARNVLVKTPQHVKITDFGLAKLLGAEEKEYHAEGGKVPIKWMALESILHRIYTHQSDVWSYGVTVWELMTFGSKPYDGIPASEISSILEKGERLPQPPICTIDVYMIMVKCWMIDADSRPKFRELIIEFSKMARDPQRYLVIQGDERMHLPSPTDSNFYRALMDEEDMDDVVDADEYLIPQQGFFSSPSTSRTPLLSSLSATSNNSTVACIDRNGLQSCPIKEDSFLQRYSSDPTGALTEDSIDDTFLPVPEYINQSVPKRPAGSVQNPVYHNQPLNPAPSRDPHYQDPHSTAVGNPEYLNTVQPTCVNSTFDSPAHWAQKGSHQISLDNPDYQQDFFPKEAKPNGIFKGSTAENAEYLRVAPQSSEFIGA
The target in test [18] is Follistatin-related protein 3 (Homo sapiens) (UniProt O95633). The test is described as follows: FSTL3 binders on small-molecule microarrays, primary screen, biochemical, small-molecule microarray, 635 nm fluorescence (AID 1105).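 Also: score merges emission near 667 nm and signal to noise per printed spot across three slides.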 The note with it: FSTL3 binding, higher = more signal.
Follistatin-related protein 3 (Homo sapiens), sequence (O95633 whole entry, looked up): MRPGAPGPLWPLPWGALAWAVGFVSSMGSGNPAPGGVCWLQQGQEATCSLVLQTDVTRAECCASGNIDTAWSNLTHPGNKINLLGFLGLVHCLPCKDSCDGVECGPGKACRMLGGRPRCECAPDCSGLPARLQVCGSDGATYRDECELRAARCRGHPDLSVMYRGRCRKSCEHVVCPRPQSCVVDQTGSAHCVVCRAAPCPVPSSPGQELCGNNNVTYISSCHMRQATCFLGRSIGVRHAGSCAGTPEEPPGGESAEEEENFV
Test [19] concerns the target Dickkopf-related protein 1 (Homo sapiens) (UniProt O94907). The test is described as follows: DKK1 binders on small-molecule microarrays, primary screen, biochemical, small-molecule microarray, 635 nm fluorescence scan (AID 1106).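 Also: score merges emission near 667 nm with signal to noise over three replicate slides.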 The note with it: DKK1 binding, higher = more signal.
For test [20], the system named is Inhibin beta A chain (activin A). Nature of the test: INHBA (activin A) binders on microarrays, primary screen, biochemical, small-molecule microarray, 635 nm fluorescence scan (AID 1107).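 Also: mouse activin A protein probed at 4.33 µg/mL on printed slides; score merges bound-protein fluorescence near 667 nm with spot signal-to-noise.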 To be noted: small-molecule microarray binding, higher = more signal.

Dickkopf-related protein 1 (Homo sapiens), sequence (O94907 whole entry, looked up): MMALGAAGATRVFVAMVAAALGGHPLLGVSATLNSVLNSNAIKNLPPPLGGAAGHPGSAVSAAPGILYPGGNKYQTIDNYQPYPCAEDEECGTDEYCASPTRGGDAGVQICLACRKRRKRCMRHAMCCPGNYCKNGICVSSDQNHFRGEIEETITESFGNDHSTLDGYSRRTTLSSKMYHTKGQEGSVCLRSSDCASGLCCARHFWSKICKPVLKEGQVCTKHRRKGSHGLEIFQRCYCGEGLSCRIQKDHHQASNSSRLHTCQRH

As to `C[N+](C)(C)CCCC[C@@H]1NC(=O)[C@H]2C[C@@H](C(=O)NCCCCCNC(=O)CS)[C@@H](c3ccc(O)cc3)N2C1=O`, the composite z-score was 0.808 in test [1]; 1.91 in test [5]; -0.134 in test [7]; 0.212 in test [8]; 0.58 in test [9]; -0.0583 in test [10]. Also, the composite z-score in test [11] is 1.43; in [12], -0.0443; in [13] it was 0.161; in test [15] it was 0.499; in test [16], 0.57; in [17], 0.0872. Besides, the results for the composite z-score in [18], in test [19] and in test [20] were -0.0399, 0.312 and 0.425, respectively. Moreover, the z-score in [2] is -4.72 (inactive); in [3] it was -0.839 (inactive); in [4], -0.554 (inactive); in test [6] it was 1.42 (inactive); in test [14], -0.744 (inactive).
As to `CCOC(=O)C[C@H]1[C@H](OC(=O)c2cc3ccccc3oc2=O)[C@@H](NC(=O)C2CCCCC2)c2cc(OCCCO)ccc2N1C(=O)Cc1ccc(OC)cc1`, the composite z-score was 0.466 in test [1]; 0.727 in test [5]; 0.0424 in [7]; 0.909 in [8]; 0.894 in [9]; -0.0623 in [10]. Also, the composite z-score amounted to 0.199 in test [11]; 0.0483 in test [12]; 0.0801 in test [13]; 1 in test [15]; 0.469 in [16]; 0.193 in test [17]. In addition, the composite z-score was 0.397 in [18], 0.447 in [19] and 0.6 in test [20]. Moreover, the z-score in [2] was 0.248 (inactive); in [3], 0.222 (inactive); in [4] it was -0.295 (inactive); in test [6], -0.723 (inactive); in test [14], 0.0427 (inactive).
Take `CCOC(=O)C1=CC[C@@H](c2ccc(F)cc2)N(S(=O)(=O)c2ccc(C)cc2)[C@H]1c1ccc([N+](=O)[O-])cc1`: the composite z-score in [1] is 0.518; in test [5], 2.5; in test [7] it was 0.0322; in [8] it was -0.234; in test [9], 0.73; in test [10], -0.0409. The composite z-score is 0.681 in test [11]; 0.0684 in test [12]; 0.373 in test [13]; 0.914 in test [15]; 0.988 in [16]; -0.24 in test [17]. Besides, the composite z-score in test [18] was 0.485; in test [19], -0.453; in [20] it was 0.537. The z-score in test [2] was 0.342 (inactive); in test [3], 1.32 (inactive); in test [4], 6.03 (inactive); in test [6], 0.543 (inactive); in [14], -0.689 (inactive).
Consider `CCOC(=O)C[C@H]1[C@H](OC(=O)c2ccc(-c3ccccc3)cc2)[C@@H](NC(=O)CC(C)C)c2cc(OCCCO)ccc2N1C(=O)Cc1ccc(OC)cc1`, for which the composite z-score in [1] was 0.403; in [5], 0.734; in test [7], 0.19; in test [8], -0.316; in [9], -0.117; in test [10], -0.0084. The composite z-score in test [11] was -0.146; in test [12], 0.448; in [13] it was 0.624; in [15] it was 0.22; in [16], 0.0434; in test [17] it was -0.263. The composite z-score in test [18] was -0.195; in test [19] it was -0.204; in test [20] it was -0.353. The z-score was -1.15 (inactive) in test [2]; -0.218 (inactive) in test [3]; 0.143 (inactive) in [4]; -1.1 (inactive) in test [6]; -0.463 (inactive) in test [14].
As to `Cc1ccc(S[C@]2(C(=O)NCCCN(C)C)CC(=O)N(Cc3ccccc3Cl)[C@@H]2c2ccc(CO)cc2I)cc1`, the composite z-score in test [1] was -0.338; in test [5] it was 0.605; in test [7] it was 0.258; in [8], -0.845; in test [9], -1.22; in test [10] it was -0.209. Moreover, the composite z-score was -0.393 in test [11]; 0.844 in test [12]; 0.864 in [13]; -1.29 in test [15]; -1.19 in [16]; -1.3 in test [17]. In addition, the composite z-score in test [18] is -0.551; in test [19], -1.39; in test [20], 1.4. The z-score in test [2] is 0.641 (inactive); in test [3] it was -2.52 (inactive); in [4], 1.43 (inactive); in test [6], 0.562 (inactive); in test [14], -1.53 (inactive).
